Assay results as given in ChEMBL document CHEMBL3988442, “University of Dundee, Small-Polar-MMV Screening Library” (2021).
The campaign covered roughly 48,000 compounds. About 13,000 (27%) showed an effect of 50% or more. This is one part of the list.

test system: Wolbachia pipientis; assay: Anti-Wolbachia Cell-Based Screen; type: functional; parameters: scale not given: in the data most compounds retested in dose-response had high values; settings: 5 µM

Row | SMILES | Percent Effect [%]
1 | Cc1ccc(C(=O)N2C[C@@H]3C[C@@H](c4nnc(C5CC5)o4)O[C@@H]3C2)s1 | -0.8808
2 | Cn1c(C2CC2)nc2c1CCN(CCc1ccccn1)C2 | -2.558
3 | Cc1cc(CN2CCCC2)cc(Oc2ccc3c(c2)CC(CN)O3)c1 (centres undefined) | 4.792
4 | CC(C(=O)Nc1ccc(N2CCCCC2)nc1)n1cncn1 (centres undefined) | 95.56
5 | CC(C)c1nnc2n1CCN(C(=O)c1ccc3c(c1)COC3)C2 | 4.471
6 | Cc1nnc(CN2CCN(CCOc3ccccc3C#N)CC2)n1C | -3.944
7 | Cc1cnn(CCC(=O)N2CCCN(c3cccnn3)CC2)c1 | 7.961
8 | CCCN(CCC)S(=O)(=O)N(C)Cc1ccncc1 | 3.881
9 | c1ccc(CCCn2cc(-c3nc(CN4CCOCC4)no3)nn2)cc1 | -30.42
10 | Cn1ncc2c(=O)[nH]c(CN3CCCC3c3cccs3)nc21 (centres undefined) | -2.053
11 | COc1ccccc1CN1CC[C@]2(C[C@H](OC)CO2)C1.O=C(O)C(F)(F)F | 9.484
12 | COc1c(C2CCCN2C(=O)c2csc(C3CC3)n2)c(C)nn1C (centres undefined) | 61.26
13 | CCc1ncncc1C(=O)NCCNS(=O)(=O)c1ccc(C)cc1 | 8.343
14 | Cc1cccc(C(C(=O)NCC2(O)CCCCC2)N(C)C)c1 (centres undefined) | -2.512
15 | CCc1nc(C)cn1C(=O)Nc1ccc(C)cc1 | 109.3
16 | NC(=O)CNC(=O)c1cc(Cn2cnc3ccccc32)[nH]n1 | -4.781
17 | COc1cccc(C(O)CNC(=O)CC2CCCCC2)c1 (centres undefined) | 1.218
18 | Cc1nc2n(n1)CCN(S(=O)(=O)c1ccc(Cl)cc1)C2 | -10.09
19 | Cc1ccc(C2CSCCN2CC(=O)N2CCOCC2)cc1 (centres undefined) | 2.726
20 | Cc1cc(NCc2cc3n(n2)CCCN(S(C)(=O)=O)C3)ncn1 | -6.593
21 | CCc1n[nH]c(C(=O)NCCn2ccc(C)n2)c1C | 161.5
22 | O=C(NCCNc1ncccn1)N1CCc2ccccc2C1 | 8.02
23 | O=C(C1=CCCC1)N1C[C@@H]2COC[C@]2(COc2ncccc2F)C1.O=C(O)C(F)(F)F | 91.91
24 | Cc1noc(C)c1C(=O)NCC(C)N(C)C (centres undefined) | -3.203
25 | COCC(NC(=O)NCc1ccc(C)c(F)c1)c1ccco1 (centres undefined) | 5.842
26 | CCn1ccnc1CN1CCN(CC(O)c2cccc(F)c2)CC1 (centres undefined) | 152.7
27 | CS(=O)(=O)N1CCO[C@@H]2CCN(Cc3ccncc3)CC[C@H]21.O=C(O)C(F)(F)F.O=C(O)C(F)(F)F | 114.1

Row | SMILES | Percent Effect [%]
28 | COc1ccc(CNCc2cn(C)nc2C)cc1 | 122.7
29 | Cc1ccc(C(=O)NCc2ccc(N3CCNC(=O)C3)c(F)c2)cc1 | -3.953
30 | Cn1nc(CN2CCOCC2)c2c1CN(C(=O)c1ccc[nH]1)C2 | -8.763
31 | COc1ccnc(N2CCN(C(=O)c3cnc(C4CC4)s3)CC2)n1 | -14.05
32 | Cc1cnn(CC2CCCN2CC(=O)N(C)Cc2ccsc2)c1 (centres undefined) | -8.163
33 | CN1[C@H](CN2CCCC2)C[C@@H]2CN(C(=O)c3cnccn3)CC[C@@H]21 | 120.7
34 | CC(C)N(CCS(C)(=O)=O)Cc1csc(Cc2ccc(Cl)cc2)n1 | -7.743
35 | CC1CCN(S(=O)(=O)N2CCC(Oc3cnccn3)CC2)CC1 | 109.5
36 | COc1ccc(S(=O)(=O)N2CCC[C@@H]3CN(C(=O)C4CC4)C[C@@H]32)cc1 | 61.28
37 | Fc1cnc(N2C[C@H]3CCC[C@@]3(COc3ccccn3)C2)nc1.O=C(O)C(F)(F)F.O=C(O)C(F)(F)F | -0.7444
38 | CN(C)Cc1cnc(C2CN(C(=O)c3ccccc3Cl)CCO2)[nH]1 (centres undefined) | 174.9
39 | Cc1ccc(-c2ccc(C(=O)NCCS(N)(=O)=O)c(F)c2)cc1 | 17.06
40 | CN(C)S(=O)(=O)N1CCN(c2ccnc(N3CCCC3)n2)CC1 | 6.981
41 | CN(C)C(=O)CCCNc1ncc2c(n1)CCN2c1ccccc1 | -14.16
42 | O=C(O)C1CN(Cc2cccc(-c3ccccn3)c2)CCO1 (centres undefined) | 102.3
43 | CNC(=O)c1cccc(CNC(C)c2cc(C)ccc2OC(F)F)c1 (centres undefined) | 2.562
44 | CN1CCc2cc(C(CNS(=O)(=O)c3cccs3)N3CCCC3)ccc21 (centres undefined) | -7.457
45 | Cc1nn(-c2ccccc2Cl)c(C)c1CCC(=O)O | 123.4
46 | Cc1ccc2nc(NCCCN3CCCCCC3=O)n(C)c(=O)c2c1 | 5.904
47 | CC(=O)c1ccc(C(=O)N2CCC(c3cc(O)nc(C)n3)CC2)s1 | -1.622
48 | CN1Cc2ccccc2CC2(CCN(C(=O)[C@H]3CCCO3)CC2)C1=O | -50.23
49 | O=c1cc(CN2C[C@H]3CC[C@@H]2CN(Cc2ccccc2)C3)[nH]c(=O)[nH]1 | 2.734
50 | O=C(C[C@H]1[C@H]2CN(c3ncccn3)C[C@@H]12)Nc1cccnc1.O=C(O)C(F)(F)F.O=C(O)C(F)(F)F | -0.113
51 | COc1cccc2c1OCC(CNC(=O)Cc1csc(C(C)=O)c1)C2 (centres undefined) | -8.032
52 | O=C(O)c1cccnc1CN1CCCCC1CCc1cccs1 (centres undefined) | 113
53 | C[C@H](NC(=O)Cc1csc(-c2cccc(Cl)c2)n1)C(=O)O | 100.7
54 | CC(C)NC(=O)C1CCC2(CCN(Cc3cnn(C)c3)CC2)CO1.O=C(O)C(F)(F)F (centres undefined) | -4.372
